# In PubChem BioAssay (NCI):
# About 83,000 compounds went through this panel and 20% of them were active in at least one assay; those are over-represented in the sample as a whole.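 Single-concentration screen, 48 h exposure, 96-well plates. Endpoint: percent growth. Below 10 = active.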 The source made the active and inactive calls.
# Test system: HCT-116 colon
# Assay: NCI-60 one-dose screen, 48 h (100 = growth as untreated, 0 = no growth, -100 = all killed)
# Conditions: 10 µM unless noted
# Experimental: Growth inhibition of the HCT-116 human tumor cell line is measured as a screen for anti-cancer activity. Cells are grown in 96 well plates and exposed to the test compound for 48 hours. Compounds are tested at a single concentration, which is 10^-5 M for most compounds. The reported endpoint is percent growth (GI% or GIPRCNT), where numbers from 0 - 100% represent growth inhibition, and numbers from -100% - 0 represent cell death. For example, a value of 40 represents 60% growth inhibition. A value of 0 means no net growth occurred over the course of the experiment. A value of -40 indicates 40% of cells at the beginning of the experiment died by the end of the experiment. A value of -100 means all cells are dead at the end of the experiment.
# NCI-60 Human Tumor Cell Lines Screen was performed using the standard one-dose NCI protocol, which is described in more detail at https://dtp.cancer.gov/discovery_development/nci-60/default.htm.
# Compounds with GIPRCNT values below 10 were considered active. Activity score was based on GIPRCNT using the following formula: […]
# Score is 0 for GIPRCNT values of 100 or above, 50 for GIPRCNT values of 0, and 100 for GIPRCNT values of -100.
row,Compound,growth
1,Cc1ccc2c(c1)C13C(=C2Br)CCCN1C(=O)c1ccccc13 (stereo not given),96.5% (inactive)
2,O=c1c2ccccc2nc(COc2ccccc2)n1NS(=O)(=O)c1ccc(Cl)cc1,83.6% (inactive)
3,Cn1ccnc1C(=O)/C=C/C=C/c1ccc(C(=O)Nc2ccc(F)cc2)cc1,-36.3% (active)
4,COc1cc(OC)c(/C=C/S(=O)(=O)Cc2ccc(OC)c(NC(=O)CCC(=O)NO)c2)c(OC)c1,3.5% (active)
5,N#Cc1cnc2ccc(-c3cnc(N)nc3)cc2c1N1CCc2cc(F)c(Cl)cc21,2.24% (active)
6,CCCSc1nc(Nc2ccc(/C(C)=N\NC(N)=S)cc2)c(C#N)c(-c2ccccc2)n1,49% (inactive)
7,NS(=O)(=O)c1ccc(Nc2nc(N/N=C/c3c[nH]c4ccccc34)nc(Nc3ccccc3)n2)cc1,15.9% (inactive)
8,O=C1CCCc2nc(Nc3ccc(S(=O)(=O)Nc4ccc([N+](=O)[O-])cc4)cc3)ncc21,108% (inactive)
9,O=C(CCn1cc[n+](CC(=O)c2ccc(-c3ccccc3)cc2)c1)Nc1cccc2cccnc12,84.5% (inactive)
10,COC(=O)C[Se]C(=O)Cc1c(C)n(C(=O)c2ccc(Cl)cc2)c2ccc(OC)cc12,4.82% (active)
11,O=C1C(c2ccccc2)=C(N2CCc3ccccc32)OC1(Cl)Cl,2.36% (active)
12,CNC(=O)c1cc(Oc2ccc3nc(NC(=O)c4cc(N5CCOCC5)cc(C(F)(F)F)c4)sc3c2)ccn1,63.1% (inactive)
13,O=S(=O)(NCCNc1nccc(-n2cnc3ccccc32)n1)c1ccc(Cl)cc1,94.6% (inactive)
14,CCN(CC)c1ccc2c(c1)Oc1nc(N)c(C#N)c(N)c1C2Sc1ccc(C)cc1 (stereo not given),-80.2% (active)
15,Cc1cc(-c2ccc(Cl)cc2)n(Cc2nnc(SCC(=O)Nc3ccc(S(N)(=O)=O)cc3)n2C2CCCCC2)n1,107% (inactive)
16,O=C1CC(=O)N2CSCN(C(c3ccccc3)c3nc4ncncc4[nH]3)C2=N1 (stereo not given),105% (inactive)
17,CC(C)(C)c1ccc(C(=O)Nc2sc3c(c2C(N)=O)CCC(O)C3)cc1 (stereo not given),26.3% (inactive)
18,Cc1ccc(-c2cc3nc(C(Cl)Cl)nc(C)n3n2)cc1,108% (inactive)
19,COc1ccc([C@H]2c3[nH]c4ccccc4c3C[C@H]3C(=O)N(C4CCN(Cc5c(Cl)cccc5Cl)CC4)CC(=O)N23)c(OC)c1,92.6% (inactive)
20,CS(=O)(=O)Nc1cc(-c2ccc3ncc(C#N)c(Nc4cccc(Cl)c4F)c3c2)cnc1Cl,-14.8% (active)

row,Compound,growth
1,O=C(NNc1nc2cc(F)c(F)cc2n2c(CN3CC4CNCC4C3)ccc12)c1cnccn1 (stereo not given),14.8% (inactive)
2,COc1ccc(Oc2ccc(/C=N/NC(=O)CSc3nc4ccccc4c(=O)n3-c3ccc(Cl)cc3)cc2)cc1,13.3% (inactive)
3,Cc1c(Cl)cccc1S(=O)(=O)Nc1ccc2c(c1)C(=O)N(C1CCC(=O)NC1=O)C2=O (stereo not given),107% (inactive)
4,COc1cc(-c2nnc(SCc3ccc(O)c4ncccc34)n2-c2ccccc2)cc(OC)c1OC,5.72% (active)
5,Cn1ccnc1C(=O)/C=C/c1ccc(CNC(=O)c2ccc(S(F)(F)(F)(F)F)cc2)cc1,-17.1% (active)
6,CC(C)(C)CC(C)(C)n1nnnc1C(Nc1nccs1)c1cc2cccc3ccc4cccc1c4c32 (stereo not given),97.7% (inactive)
7,NC(=O)c1c(NC(=O)c2ccc(F)cc2F)sc2c1CCC(=O)C2,11.3% (inactive)
8,CC1(C)NCCC[C@]2(C)[C@H]3C/C(=N\O)C4[C@@H]5C[C@@](C)(CO)CC[C@]5(C)CC[C@@]4(C)[C@]3(C)CC[C@@H]12 (stereo not given in full),86.3% (inactive)
9,Oc1cccc2ccc(-c3nnc(SCc4ccc(O)c5ncccc45)o3)nc12,5.66% (active)
10,CN1c2ccccc2Sc2cc(C=C(C#N)C#N)ccc21,105% (inactive)
11,CC(C)(C)c1ccc(C(=O)Nc2sc3c(c2C(N)=O)CC/C(=N\O)C3)cc1,10.5% (inactive)
12,CNC(=O)c1cc(-n2ccc3cc(NC(=O)Nc4ccc(N5CCOCC5)c(C(F)(F)F)c4)ccc32)ccn1,20.5% (inactive)
13,CC(=O)c1cc(C(=O)N2c3ccccc3Sc3ccccc32)n2ccc3ccccc3c12,24.4% (inactive)
14,COc1ccc(CCOc2cc3c(cc2OC)CCN(C(=O)NCc2cocn2)C3c2ccc(C)cc2C)cc1 (stereo not given),6.95% (active)
15,COc1cc(Cn2cc3c(c2)-c2onc(CN4CCOCC4)c2CC3)cc(OC)c1OC,104% (inactive)
16,Cc1ccc(CSc2nc(-c3ccc(Cl)cc3)c(C#N)c(N3CCNCC3)n2)cc1,66.9% (inactive)
17,COc1ccc(/C(N)=N/C(N)=N/c2nc3ccccc3s2)cc1,79.6% (inactive)
18,CCCn1cnc2c(c1=N)C(c1ccc(F)cc1)c1sc3c(C)cccc3c1O2 (stereo not given),16.7% (inactive)
19,COc1ccccc1NC1=C(Cl)C(=O)c2nc(C)ccc2C1=O,-80.6% (active)
20,COc1cc(OC)c(/C=C/S(=O)(=O)Cc2ccc(OC)c(NCC(=O)NO)c2)c(OC)c1,3.2% (active)
